Measured values reported in PubChem BioAssay AID623868 (Vanderbilt High Throughput Screening Facility, 2012).
In all, about 2,100 compounds went through this assay and about 760 (36%) were called active. A selection follows. A number with no mark means an inactive call.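 The calls were made as follows: active = thallium-flux fluorescence traces judged by eye to show enhanced or reduced glutamate response, manual score 1 or -1, so both directions (some results past the limit were not filed as active); inactive = the rest, including fluorescent or raised-baseline compounds.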

Assay: non-GIRK thallium flux modulation in mGlu8 cells, confirmation, counter-screen for GIRK activator project, cell-based, HEK-293 rmGlu8, no GIRK (AID 623868);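 also: extra codes mark interference with 3 for fluorescent and 4 for baseline rise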
Conditions: thallium flux fluorescence, at 10 µM, actives lie on both sides, codes: 1 enhancer, -1 blocker, 0 none, thallium stimulus containing EC20 glutamate
For `CCCC(=O)Nc1ccc(NC(=O)C23CC4CC(CC(C4)C2)C3)cn1`, the manual score was 0.
For `CCCCn1c(SCC(N)=O)nc2c(sc3ccccc32)c1=O`, the manual score was 1 (active).
For `CCn1c(=S)[nH]c2cc(C(=O)OC)ccc2c1=O`, the manual score was 1 (active).
In the case of `CCOc1ccc(NC(=O)NC23CC4CC(CC(C4)C2)C3)cc1`, the manual score is reported as 0.
`O=C(NCc1cccs1)c1cccnc1C(=O)O` gave a manual score of 0.
For `Cc1ccc(-c2cc(-c3n[nH]c(=S)o3)c3ccccc3n2)cc1`, the manual score was 1 (active).
Work on `Cc1nc2ccc(NS(=O)(=O)c3ccc4c(c3)OCCO4)cc2s1` yielded a manual score of 0.
For `O=c1c2ccccc2[nH]c(=S)n1C1CCCCC1`, the manual score was 1 (active).
With `Cc1sc2nc(C(C)C)nc(SCC(=O)N3c4ccccc4CC3C)c2c1C` (configuration not stated) the manual score was 1 (active).
With `Cc1ccc(C(=O)Nc2cnc3ccccn3c2=O)cc1` the manual score was 0.
With `Cc1csc(NC(=S)Nc2cccc(Cl)c2)n1` the manual score was 1 (active).
Work on `CCCCN(CCCC)c1ccc(C(=O)c2ccccc2C(=O)O)c(O)c1` yielded a manual score of -0.5.
`Cc1cccc(NC(=S)N2CCC(C(=O)c3ccc(F)cc3)CC2)c1C` showed a manual score of 0.
With `Cc1ccc(C)c(NC(=S)N=Nc2c(O)n(C)c3ccc(S(=O)(=O)N4CCOCC4)cc23)c1` the manual score was 1 (active).
`COc1cc(OC)c2nc(C)c3c(c2c1)N(c1ccc(O)cc1)CC3` showed a manual score of 0.
With `CN(CC(=O)Nn1cnnc1)S(=O)(=O)c1ccc(Br)cc1` the manual score was 0.
For `COc1ccc(OC)c(C2C(C(=O)c3cc4ccccc4o3)=C(O)C(=O)N2c2cc(C)on2)c1` (configuration not stated), the manual score was -1 (active).
Work on `Cc1cccc(N2CCN(C(=O)c3ccc(Cl)c(S(=O)(=O)N4CCc5ccccc5C4)c3)CC2)c1C` yielded a manual score of 0.
In the case of `CCOc1ccccc1NC(=O)CSc1nnc(-c2ccccn2)n1Cc1ccco1`, the manual score is reported as -1 (active).
Work on `O=c1[nH]c2ccc(Cl)cc2c(=O)n1Cc1ccco1` yielded a manual score of 0.
`O=C(C1CCC(Cn2c(=S)[nH]c3ccccc3c2=O)CC1)N1CCN(c2ccccc2)CC1` (configuration not stated) gave a manual score of 0.
Molecule `CCCc1nc2scc(-c3ccccc3)c2c(=O)n1N` has a manual score of 0.
In the case of `Cc1cc(C)c2nc(SCC(=O)NCCC3=CCCCC3)cc(C)c2c1`, the manual score is reported as 1 (active).
In the case of `Cc1cccc(N=C2NC(=O)/C(=C/C=C/c3ccco3)S2)c1C`, the manual score is reported as 1 (active).
`COc1ccc(S(=O)(=O)N(CC(=O)N2CCN(c3ccccc3)CC2)c2ccccc2)cc1` gave a manual score of 0.
In the case of `O=C(Nc1cccc(-c2nnc(-c3ccccc3)o2)c1)C1CCCO1` (configuration not stated), the manual score is reported as 0.
For `C/C(=N\NC(=O)c1ccc(Cl)cc1)c1ccc(Br)s1`, the manual score was 1 (active).
With `CCOC(=O)C1CCN(C(=O)CN(c2ccc(Cl)c(C(F)(F)F)c2)S(C)(=O)=O)CC1` the manual score was -1 (active).
`CCCC(=O)n1nc(-c2ccccc2)nc1N` showed a manual score of 0.
For `Cc1ccc(/C=N/n2c(-c3cccs3)n[nH]c2=S)cc1`, the manual score was 1 (active).
In the case of `O=C1c2ccsc2SCCN1Cc1c(Cl)cccc1Cl`, the manual score is reported as 0.
For `c1ccc(-c2nnc3ccc(N4CCCC4)nn23)cc1`, the manual score was -1 (active).
Molecule `Cc1cc(N2CCC(C)CC2)n2ncc(-c3ccccc3)c2n1` has a manual score of 0.
`Cc1ccnc(NC(=S)NC(=O)/C=C/c2ccco2)c1` showed a manual score of 0.
With `O=C(NC(=S)N(Cc1ccccc1)Cc1ccccc1)c1ccccc1F` the manual score was 1 (active).
`Cc1cccc2c1nc(-c1ccccc1)n1cnnc21` gave a manual score of 0.
Work on `O=C(CSc1nc2ccc(Cl)cc2[nH]1)Nc1ccc2c(c1)CCC2` yielded a manual score of 0.
`CCCCN(C)CC(O)Cn1cc(/C=C/C(=O)c2cccs2)c2ccccc21` (configuration not stated) showed a manual score of 3.
Work on `O=C(COC(=O)CCC1CCCC1)Nc1nc2c(F)c(F)c(F)cc2s1` yielded a manual score of 0.
`CCCCn1c(=O)[nH]c2nc3cc(N)ccc3nc2c1=O` showed a manual score of 3.
Molecule `C/C(CC(=O)NC(C)C)=N\NC(=O)COc1cc(C)c(Br)cc1Br` has a manual score of 0.
`CCN(CC)CCN(CC)Cc1ccccc1Br` showed a manual score of 0.
For `CCc1ccc2c(c1)c(N=NC1=NC(=O)CS1)c(O)n2C`, the manual score was 1 (active).
Molecule `FC(F)(F)c1cccc(NC(=S)NCc2ccccc2)c1` has a manual score of 0.
`Clc1ccc2c(c1)C(N1CCNCC1)Cc1ccccc1S2` (configuration not stated) showed a manual score of 0.
With `CCCC(=O)Nc1ccc(NC(=O)C2CC2)cn1` the manual score was 0.
For `COc1ccc(C)cc1NC(=O)C(=O)NNC(=O)c1ccco1`, the manual score was 1 (active).
In the case of `Cc1ccccc1N=Nc1c(C)[nH]n(C(N)=S)c1=O`, the manual score is reported as 1 (active).
In the case of `C=CCn1c(N)c(C(=O)OC(C)(C)C)c2nc3ccccc3nc21`, the manual score is reported as -1 (active).
With `CCCCn1c(O)c(N=Nc2ccccn2)c2ccccc21` the manual score was 1 (active).
With `Cc1ccccc1N=Nc1ccc(O)c2ncccc12` the manual score was 1 (active).
For `c1ccc2c(NC3CCCC3)nnc(NC3CCCC3)c2c1`, the manual score was 0.
Molecule `N#Cc1ccsc1NC(=O)CN1CCN(c2ccc(O)cc2)CC1` has a manual score of 0.
With `C=CCN(CC=C)C(=S)NC(=O)c1ccc(-c2ccccc2)cc1` the manual score was 1 (active).
With `CC(C)CN1C(=O)/C(=C/c2cccs2)NC1=S` the manual score was 1 (active).
For `CCn1c(SCc2ccc(Cl)cc2)nnc1-c1ccccc1`, the manual score was 0.
With `O=C(CN1C(=O)/C(=C/c2ccccc2F)Oc2ccccc21)N1CCN(c2ccccn2)CC1` the manual score was 0.
For `Fc1ccc(CSc2nc3ccccc3[nH]2)c2ccccc12`, the manual score was 0.
Work on `O=C(NCCSc1c[nH]c2ccccc12)c1ccco1` yielded a manual score of 0.
For `COc1ccc(OCc2nc(N)nc(Nc3ccccc3)n2)cc1`, the manual score was 0.
Molecule `Cc1ccc(-n2nnnc2-c2nc3ccccc3s2)cc1` has a manual score of 0.
With `c1ccc(-c2nnc3n2NC(c2ccc4c(c2)OCO4)S3)cc1` (configuration not stated) the manual score was 1 (active).
For `CCN(CC(=O)c1c(N)n(C)c(=O)n(C)c1=O)c1cccc2ccccc12`, the manual score was 0.
Molecule `CCCCCn1c(NCc2ccco2)nc2ccccc21` has a manual score of 0.
`Cc1cc(NC(=O)COc2ccc(Cl)cc2Cl)n(-c2ccccc2)n1` showed a manual score of 0.
Work on `Cc1cccn2c(=O)c(/C=N/O)c(N3CCCC3)nc12` yielded a manual score of 0.
For `CC1CC(=S)Nc2ccccc2N1Cc1ccccc1` (configuration not stated), the manual score was 0.
Work on `S=C(N/N=C/c1ccccc1Cl)Nc1ccccc1` yielded a manual score of 0.
`C=CCOc1cccc(C2C(C(=O)c3ccc(C)o3)=C(O)C(=O)N2c2nccs2)c1` (configuration not stated) gave a manual score of 3.
`CCNc1nnc(-c2ccc(C)cc2)o1` gave a manual score of 0.
In the case of `O=C(NC(=S)N1CCc2ccccc21)c1ccccc1`, the manual score is reported as 1 (active).
With `Fc1ccc(NC(=S)NN=C2CCCCCC2)cc1` the manual score was 1 (active).
Work on `COc1ccc(NC2=Nc3cccc4cccc2c34)cc1OC` yielded a manual score of 0.
`Cc1ccccc1-c1nc(CN2CCC(C(=O)NCc3ccco3)CC2)c(C)o1` showed a manual score of 0.
Molecule `CNC(=O)c1ccc2nc(NC(C)=O)sc2c1` has a manual score of 0.
With `C=CCNC(=S)NNC(=O)COc1ccc(Cl)cc1Cl` the manual score was 0.5.
Work on `CN(C)C(=O)CSc1cccc2cccnc12` yielded a manual score of 0.
`N#Cc1nc(Cc2ccccc2)oc1NCCc1ccccc1` showed a manual score of 0.
For `O=C(/C=C/c1ccccc1)c1cc(Br)ccc(=O)c1O`, the manual score was 1 (active).
With `CC(/C=N/n1c(-c2ccccc2)n[nH]c1=S)=C\c1ccco1` the manual score was 1 (active).
For `Cc1cc(C)c(-n2c(C)cc(/C=C3/NC(=O)NC3=O)c2C)c(C)c1`, the manual score was 0.
With `CCOC(=O)c1ccccc1NC(=O)CSc1nnc(COc2ccccc2)n1CC` the manual score was 0.
For `CCNS(=O)(=O)c1cc(S(C)(=O)=O)ccc1Cl`, the manual score was 0.
With `O=C(NC(Nc1nc2ccc([N+](=O)[O-])cc2s1)(C(F)(F)F)C(F)(F)F)c1ccccc1` the manual score was 1 (active).
For `O=C(COC(=O)C1CC(=O)N(Cc2ccccc2)C1)Nc1ccc2c(c1)OCO2` (configuration not stated), the manual score was 0.
`COc1ccc(-c2onc(C)c2-c2ccc(C(=O)OC(C)C)o2)c(O)c1` showed a manual score of 0.
With `CCOC(=O)c1c(-c2ccc(C)o2)csc1NC(=S)NC(=O)c1cccs1` the manual score was 0.
In the case of `CC(c1ccc(F)cc1)n1c(-c2ccc3ccccc3n2)n[nH]c1=S` (configuration not stated), the manual score is reported as 1 (active).
With `Cc1cc(NC(=O)c2ccco2)ccc1NC(=O)Cc1cccs1` the manual score was 0.
In the case of `CCc1ccc2nc(NC(=O)c3cc(C)on3)sc2c1`, the manual score is reported as 1 (active).
With `Clc1ccccc1-c1nnc2sc(-c3ccc4c(c3)OCO4)nn12` the manual score was 0.
Work on `CC(=O)c1ccc(OC(=O)N(c2ccccc2)c2ccccc2)cc1` yielded a manual score of 0.
In the case of `Cc1ccc2nsnc2c1NC(=S)NC(=O)c1ccco1`, the manual score is reported as 1 (active).
For `Cc1ccc(C2CC2C(=O)NNC(=S)Nc2cccc(Cl)c2)cc1` (configuration not stated), the manual score was 0.
With `COC(=O)CSC1=NS(=O)(=O)c2ccccc21` the manual score was 0.
`Cc1ccc(NC(=O)CSc2nnc(CCNC(=O)OC(C)(C)C)o2)c(C)c1` showed a manual score of 0.
Work on `O=C(N/N=C/c1c(Cl)cccc1Cl)c1cccc(F)c1` yielded a manual score of 0.
Work on `CCOC(=O)c1c(CNCCN(CC)CC)n(C)c2cc(Br)c(OC)cc12` yielded a manual score of 0.
For `COc1ccc(NC(=O)COC(=O)CC23CC4CC(CC(C4)C2)C3)c([N+](=O)[O-])c1`, the manual score was 0.
Molecule `CCN1c2ccccc2-c2nc3ccccc3n2C1c1ccco1` (configuration not stated) has a manual score of 0.
`CC(C)(C)C(=O)Nc1nc2c(s1)COc1ccccc1-2` showed a manual score of -0.5.
Molecule `c1ccc2c(c1)oc1c(N3CCN(Cc4ccc5c(c4)OCO5)CC3)ncnc12` has a manual score of 0.
Molecule `COC(=O)C1=C(C)NC(=O)/C1=C\c1ccco1` has a manual score of 0.
With `O=C(COc1ccc(Cl)cc1Cl)NNC(=S)Nc1ccc(F)cc1` the manual score was 1 (active).
`NC(=O)COc1ccc(C2c3c(oc4ccccc4c3=O)C(=O)N2CC2CCCO2)cc1` (configuration not stated) gave a manual score of 0.
For `CC(C)N(C(=O)CSc1ncnc2sc(-c3ccccc3)cc12)C(C)C`, the manual score was 1 (active).
For `S=C1CCSc2ccc(Cl)cc2N1`, the manual score was 1 (active).
